RXFP1 antag = blocks the human relaxin receptor RXFP1; Q9HBX9; HEK293-RXFP1, relaxin-stimulated cAMP HTRF, 30 min; stronger effect = lower value; activity change, negative = inhibition, % at 57.5 µM; 350,000 compounds, 0.59% hits;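 active = activity change of -60% or lower, but not beyond a set lower limit; inconclusive = change between -60% and -40%, or beyond the set limit; inactive = change above -40%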; also: % is scaled to controls: 0 for no effect and ±100 for the full control effect
gsp antag = antagonists of gsp mutant (McCune-Albright syndrome) | gsp-mutant cells, cAMP HTRF, 30 min | Potency, µM (titrated, usually from 76.9 µM), for inactives: top-dose activity change, negative = inhibition, usual class: inhibitors | 340,000 compounds, 0.4% hits; calls by dose curve; cell line not stated here;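 also: intracellular cAMP measured with PDE inhibitor Ro 20-1724 present during compound exposure; potency is read from the fitted curve at half-maximal effect; % is scaled to controls: 0 for no effect and ±100 for the full control effect; nearly all actives have a fitted effect of over 65% in size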
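HTRF cAMP measurement after 30 min RT detection following 30 min, 37C compound treatment alongside […] (added as 300 uM solution) in G418-selected cells seeded at 2000/well and grown 16–24 h.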
gsp ag = activates gsp, the McCune-Albright syndrome mutation; gsp mutant cells, cAMP HTRF, 30 min; Potency, µM (series often up to 76.9 µM), for inactives: at the top dose activation (cAMP increase), most hits filed as activators; 340,000 compounds, 0.13% hits; AID 624287; active = well fitted activation curve with a large enough effect; inconclusive = small, poorly fitted or top-dose-only effect, or another doubt; inactive = no such curve, though single readings can be large or run the other way; cell line not stated here;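 also: phosphodiesterase inhibitor Ro 20-1724 added with compounds to block cAMP breakdown; potency is read from the fitted curve at half-maximal effect; nearly all actives have a fitted effect of over 60% in size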
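Cells stably selected in G418 were plated at 2000/well, grown 16-24 hr, then given compounds in DMSO with the PDE inhibitor […] (300 uM solution added) for 30 min at 37C; cAMP was read by HTRF.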
ClpP mod = qHTS Assay for Activators of ClpP; ATP-dependent Clp protease proteolytic subunit (Bacillus subtilis (strain 168)), P80244; purified B. subtilis ClpP, FRET peptide cleavage, 20 min; Potency, µM (doses to about 57.5 µM), without a hit: at the highest dose activity change, negative = active; 340,000 compounds, 1.9% hits; active = well fitted falling curve with a large enough effect; inconclusive = small, poorly fitted or top-dose-only effect; inactive = no such curve, though single readings can be large or run the other way; also: potency is read from the fitted curve at half-maximal effect; the source files actives as falling curves though it sought activators and does not explain the sign; nearly all actives have a fitted effect of over 65% in size
Target sequence (P80244 whole entry, looked up): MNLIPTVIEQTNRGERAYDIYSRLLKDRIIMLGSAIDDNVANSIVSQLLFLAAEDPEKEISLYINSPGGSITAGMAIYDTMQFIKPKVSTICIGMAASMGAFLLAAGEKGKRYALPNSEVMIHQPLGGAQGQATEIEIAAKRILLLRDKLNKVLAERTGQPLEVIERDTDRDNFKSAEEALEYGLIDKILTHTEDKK
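Purified B. subtilis ClpP, 10 microg/mL final in Tris/HCl pH8 with KCl, BSA, glycerol and Tween-20, cleaved an Abz/nitrotyrosine-quenched decapeptide. Fluorescence (ex 320, em 430) was read at 0 and 20 min at room temperature. Delta was normalized to 5.8 microM ADEP and DMSO/no-enzyme controls.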
pAkt inh = Akt phosphorylation inhibition | activity change, % for hits at 50 µM | Neuro2A IGF-stimulated pAkt S473 HTRF, 20 min; stronger effect = lower value | 360,000 compounds, 0.32% hits; in the data active = activity change below about -80%; inconclusive = mostly about -51% to -80%; also: % is scaled to controls: 0 for no effect and ±100 for the full control effect
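Neuro2A cells (4,500/well, DMEM with 0.5% FBS) were treated with compound at a single 50 µM final concentration, stimulated with 6 nM IGF for 20 min at 37 °C, and lysed. Phospho-Akt Ser473 was read by HTRF as 665/615 ratio ×10^4.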
RXFP1 agonist = RXFP1 (human) receptor agonism; HEK293T-RXFP1 cAMP TR-FRET, 30 min; response scale: percent of porcine relaxin response, buffer zero; Q9HBX9; 370,000 compounds, 0.3% hits; Potency, µM (top dose mostly 57.5 µM), without a hit: at the highest dose activation, actives largely listed as activators; active = well fitted activation curve with a large enough effect; inconclusive = small, poorly fitted or top-dose-only effect; also: potency is read from the fitted curve at half-maximal effect; % is scaled to controls: 0 for no effect and ±100 for the full control effect; nearly all actives have a fitted effect of over 60% in size
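Agonist response is measured as cAMP accumulation in an RXFP1-transfected HEK293T line under PDE4 inhibition. Values are scaled between buffer-only and 29 nM porcine relaxin, and EC50s come from standard Hill equation fits.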
An asterisk follows results filed as active; [ ] = remark or other dose. Compounds with a hit are over-represented: about 2.7% of the library has one in this group of screens.

`CC1(C)CC(=O)C2=C(C1)c1c(ccc3ccccc13)NC2c1ccc(C(=O)O)cc1` (configuration not stated) gave RXFP1 antag 1.6, gsp antag -24.0%, gsp ag -1.1%, pAkt inh inactive and RXFP1 agonist 0.1%.
For CCN(c1ccccc1)c1nc(N)nc(C#N)n1 the results were ClpP mod -1.6%.
Screening O=C(c1ccc(Br)cc1)C(CN1CCOCC1)c1ccccc1 (configuration not stated) returned RXFP1 antag inconclusive, gsp antag 0.1%, gsp ag -0.1%[15.4 µM], ClpP mod -2.2%, pAkt inh inactive and RXFP1 agonist 1.0%.
Cc1ccc(C)c(CN2CCC(CNC(=O)Nc3ccc(F)c(Cl)c3)CC2)c1 was read as RXFP1 antag -33.1, gsp antag -11.5%, gsp ag 3.4%, pAkt inh inactive and RXFP1 agonist 2.3%.
COc1ccc(C(=O)N(CN2CCCC2=O)c2ccccc2OC)cc1OC was read as RXFP1 antag -4.9, gsp antag 5.6%, gsp ag -58.9%, ClpP mod -0.2%, pAkt inh -111.0%* and RXFP1 agonist -1.1%.
For Cc1onc(-c2c(F)cccc2Cl)c1C(=O)NCc1ccc2c(c1)OCO2 the results were RXFP1 antag -5.4, gsp antag -1.4%, gsp ag -29.8%, ClpP mod 28.2µM*, pAkt inh inactive and RXFP1 agonist 0.4%.
`COc1cccc(CNc2nc3nc(C)cc(C)n3n2)c1` gave RXFP1 antag -1.9, gsp antag 30.5%, gsp ag 0.0%, ClpP mod 20µM*, pAkt inh inactive and RXFP1 agonist 2.6%.
`O=C(CSc1nc(O)cc(=O)n1-c1ccccc1)Nc1ccc2c3c(cccc13)CC2` gave RXFP1 antag inconclusive, gsp antag 7.08µM*, gsp ag -16.1%[15.4 µM], pAkt inh inactive and RXFP1 agonist 1.7%.
Screening CCCc1ccccc1OCCNS(=O)(=O)c1cc2c(cc1C)OCC(=O)N2 returned RXFP1 antag -61.5*, gsp antag -23.6%, gsp ag 2.1%[15.4 µM], ClpP mod 0.7%, pAkt inh inactive and RXFP1 agonist 3.5%.
Screening CCc1cccc2c(C(=O)COC(=O)c3ccccc3)c[nH]c12 returned RXFP1 antag -15.3, gsp antag -10.6%, gsp ag 13.8%[15.4 µM], ClpP mod -22.3%, pAkt inh inactive and RXFP1 agonist -3.1%.
O=C(NCc1ccc2c(c1)OCO2)c1ccc2c(c1)C(=O)N(Cc1cccnc1)C2=O was read as RXFP1 antag -5.3, gsp antag -5.0%, gsp ag -3.5%, ClpP mod 17.8µM*, pAkt inh inactive and RXFP1 agonist 1.3%.
For Cc1ccc(C(=O)Nc2nc(C(C)(C)C)cs2)s1 the results were RXFP1 antag -22.0, gsp antag -7.1%, gsp ag -7.9%, ClpP mod -14.8% and RXFP1 agonist 2.2%.
For Cc1cccn2cc(-c3ccccc3)nc12 the results were RXFP1 antag 1.1, gsp antag -15.8%, gsp ag 24.6%, ClpP mod 10µM*, pAkt inh inactive and RXFP1 agonist 2.8%.
For CN1C(=S)SC(N2OC3C(=O)N(c4ccccc4)C(=O)C3C2c2ccc(Cl)cc2)C1(C)C (configuration not stated) the results were RXFP1 antag -2.4, gsp antag 1.0%, gsp ag -1.8%, ClpP mod 28.2µM*, pAkt inh inactive and RXFP1 agonist 1.0%.
Screening O=c1[nH]c2cc3c(cc2cc1C(c1nnnn1CC1CCCO1)N1CCCCCC1)OCCO3 (configuration not stated) returned RXFP1 antag 6.3, gsp antag 5.3%, gsp ag -10.2%, ClpP mod 31.6µM*, pAkt inh inactive and RXFP1 agonist -0.8%.
Screening COc1cccc(S(=O)(=O)Nc2ccc3c(c2)OCCO3)c1 returned RXFP1 antag -10.4, gsp antag 4.1%, gsp ag 11.7%[15.4 µM], ClpP mod 14.1µM*, pAkt inh inactive and RXFP1 agonist 0.4%.
Screening c1ccc2c(c1)oc1c(NCCCN3CCOCC3)ncnc12 returned RXFP1 antag -6.6, gsp antag 7.9%, gsp ag inconclusive, ClpP mod -1.7%, pAkt inh -109.0%* and RXFP1 agonist 1.6%.
For Cc1ccc(Nc2nc(-c3ccc(S(=O)(=O)N4CCOCC4)cc3)cs2)cc1 the results were RXFP1 antag 10.9, gsp antag 6.0%, gsp ag -0.6%, ClpP mod 12.6µM* and pAkt inh inactive.
For CC(C)(C)c1csc(NC(=O)c2ccc(Cl)s2)n1 the results were RXFP1 antag -100.7*, gsp antag inconclusive, gsp ag -18.2%, ClpP mod -3.7%, pAkt inh inactive and RXFP1 agonist -1.3%.
CCCNC(=O)c1cnc2sc(N3CCCCC3)nn2c1=O was read as RXFP1 antag -3.2, ClpP mod 4.1% and RXFP1 agonist 3.5%.
Screening COC(=O)c1c(NC(=O)COC(=O)c2ccc(C)s2)sc2c1CCCCC2 returned RXFP1 antag 9.2, gsp antag 4.1%, gsp ag -41.5%, ClpP mod -1.6%, pAkt inh inactive and RXFP1 agonist 2.0%.
For Cc1cc(C)n(-c2nc3ccccc3c(=O)n2OCC(=O)N(C)C)n1 the results were RXFP1 antag 6.3, gsp antag -2.1%, gsp ag 13.7%, ClpP mod 7.94µM*, pAkt inh inactive and RXFP1 agonist 3.6%.
O=C(COc1ccccc1C(=O)Nc1ccccc1)Nc1cccc(Cl)c1 was read as ClpP mod -2.7%.
CN1c2ccsc2C(O)=C(C(=O)Nc2ccccc2)S1(=O)=O was read as RXFP1 antag -3.0, gsp antag inconclusive, gsp ag -38.7%, ClpP mod -0.3%, pAkt inh inactive and RXFP1 agonist -1.5%.
CCOCCC(=O)Nc1ccc2c(c1)c(=O)n(C)n2Cc1cccc(C(F)(F)F)c1 was read as ClpP mod 4.8% and pAkt inh inactive.
CCC(=O)Nc1nnc(-c2ccccn2)o1 was read as RXFP1 antag -5.5, gsp antag 6.2%, gsp ag -2.1%, ClpP mod inconclusive, pAkt inh inactive and RXFP1 agonist 3.0%.
For N#CC(C#N)=C(Nc1ccc(F)cc1)SCc1cccc(F)c1 the results were RXFP1 antag 12.8, gsp antag 31.6µM*, gsp ag 0.8%, ClpP mod -2.7%, pAkt inh inactive and RXFP1 agonist 0.7%.
